Compound activity (PubChem BioAssay)
Shown are actives, neighbours in structure and some others; about 2.9% of the full set was active somewhere.
FH mod = Identification of activators of human fumarate hydratase by quantitative high-throughput screening. 54,000 tested, 0.22% active. FH coupled MDH/diaphorase resazurin fluorescence, 15 min. Potency, µM (series often up to 79.9 µM), usual class: inhibitors; further: the screen sought activators but most active calls are inhibition curves; nearly all actives have a fitted effect of over 45% in size
DRV1 agonist = qHTS for Agonists of Human Resolvin D1 Receptor DRV1 | Probable G-protein coupled receptor 32 (Homo sapiens), O75388 | CHO-K1 GPR32 beta-arrestin PathHunter luminescence, 90 min; zero percent set by DMSO-only wells | activation, % at 76.9 µM | 48,000 tested, 2.5% active | AID 1346428, 2018;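 active means activation of at least 60% and not above a set upper limit, about 1 call in 100 departs from these limits; inconclusive means activation of 40% to 60%, or above that upper limit; inactive means activation under 40%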
Target sequence (O75388 whole entry, looked up): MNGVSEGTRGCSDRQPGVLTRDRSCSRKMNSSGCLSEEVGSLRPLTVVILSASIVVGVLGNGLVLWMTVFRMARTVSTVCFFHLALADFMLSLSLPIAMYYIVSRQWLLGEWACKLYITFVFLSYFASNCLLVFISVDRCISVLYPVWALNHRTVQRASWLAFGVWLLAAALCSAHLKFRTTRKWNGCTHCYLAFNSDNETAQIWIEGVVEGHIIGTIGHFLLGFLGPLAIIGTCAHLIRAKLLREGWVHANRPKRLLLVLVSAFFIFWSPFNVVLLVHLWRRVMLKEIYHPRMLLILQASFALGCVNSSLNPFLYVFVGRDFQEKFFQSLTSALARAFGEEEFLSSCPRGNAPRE
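Using DMSO wells as EC0, agonist-induced signal was taken as chemiluminescence from beta-Gal reconstituted upon beta-arrestin recruitment to GPR32 in CHO-K1 cells after 90 min compound treatment.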
p53null 32C tox = qHTS Screen for Compounds that Selectively Target Cancer Cells with p53 Mutations: Cytotoxicity of p53 Null Cells at the Permissive Temperature | H1299-neo p53 null cells, ATP luminescence, 24 h, 32C | Potency, µM (doses to about 46.1 µM), usual class: cytotoxic | 55,000 tested, 0.62% active; further: nearly all actives have a fitted effect of over 55% in size
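ATP-content luminescence in p53-null H1299-neo cells after 24 h compound exposure (up to 46 uM) at 32C permissive temperature; 0% and 100% killing set by DMSO and 100 uM tamoxifen; Hill-equation AC50.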
p53null 39C tox = qHTS Screen for Compounds that Selectively Target Cancer Cells with p53 Mutations: Cytotoxicity of p53 Null Cells at the Nonpermissive Temperature; H1299 p53-null (neo) cells, 39C, ATPlite viability, 24 h; Potency, µM (doses to about 46.1 µM), usual class: cytotoxic; 55,000 tested, 0.97% active; further: nearly all actives have a fitted effect of over 50% in size
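Concentration-response (up to 46 uM) was run for 24 h at the nonpermissive 39C on H1299-p53A138V or H1299-neo cells. ATP content was measured with ATPlite luminescence. AC50 values were Hill-modeled after normalizing between DMSO and 100 uM tamoxifen killing.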
A number is an active result; i = inactive; ? = inconclusive; nt = no result given; ! = not active in a repeat; [ ] = another dose, or the depositor's remark. Unless noted, the call rests on the fitted dose curve; in most records, active means well fitted curve in the direction sought with a large enough effect; inconclusive means small, poorly fitted or top-dose-only effect, or another doubt; inactive means no such curve, though single readings can be large; an effect the other way counts as inactive or inconclusive.

SMILES	FH mod	DRV1 agonist	p53null 32C tox	p53null 39C tox
Cn1ccc2c(OCC(=O)Nc3ccc(OC(F)(F)F)cc3)cccc2c1=O	i	i	i	i
CN1CCN(CCCN2c3ccccc3Sc3ccc(C(F)(F)F)cc32)CC1	?	63.7!	nt	nt
CC1CCCCN1S(=O)(=O)c1ccc(N2CCCC2=O)cc1 (stereo unspecified)	i	nt	nt	nt
Cc1ccc(C(CC(=O)NCC2(c3ccccc3)CCCC2)c2ccccc2)c(O)c1 (stereo unspecified)	nt	63	i	?
CCCCn1c(-c2ccc(C)cc2)c(C)n2c3c(=O)n(C)c(=O)n(C)c3nc12	i	85.4	i	i
O=c1c2cc3c(cc2nc2sc(Nc4ccccc4)nn12)OCO3	i	i	10µM	6.3µM
COc1cc(CCC2=NN=C(NC(=O)c3ccc(N4C[C@@H](C)N[C@@H](C)C4)cc3)C2)cc(OC)c1	i	nt	nt	nt
COc1ccc(S(=O)(=O)c2c(SC)nn(CC(=O)Nc3ccc(C)c(Cl)c3)c2N)cc1	?	85.6	i	i
CCC(=O)C1=C(c2ccc(C)cc2)N(C(=O)CC)n2c(nnc2C2CCCCC2)S1	i	i	i	i
COCCCNC(=O)CSc1c2c(nc3ccc(Cl)cc13)CCCC2	i	i	i	i
CCc1cccc(-n2nnc(-c3nsc(NC(=O)c4cccs4)n3)c2C)c1	i	i	i	10µM
Cc1cc(S(=O)(=O)Nc2ccc3oc4c(c3c2)CCCC4)ccc1Cl	?	i	?	18µM
CCOc1ccccc1CC1C(=O)Nc2ccc(Br)cc21 (stereo unspecified)	i	73.0	i	?
Cc1oc2ccc(O)c(CN(C)Cc3ccccc3)c2c1C(=O)Nc1ccccc1	i	i	i	?
O=C(Nc1ccn[nH]1)c1c(F)cccc1F	i	nt	nt	nt
Cc1cc(C)cc(C(=O)Nc2ccc(-c3cn4cccnc4n3)cc2)c1	i	103	i	i
COc1ccc(OC)c(CNCc2c(C(=O)O)n(Cc3cccc(F)c3)c3cc(OC)ccc23)c1	i	i	i	i
Cc1ccc(-c2nc3nc(C)cc(Nc4ccccc4O)n3n2)cc1	i	72.0	i	?
CCOC(=O)c1cccc(Nc2c3c(nc4ccccc24)CCC3)c1	i	77.8	i	?
Cc1ccc(OCC(=O)Nc2ccc(S(=O)(=O)Nc3cc(C)on3)cc2)c(Br)c1	?	?	i	i
CC1CCN(S(=O)(=O)c2ccc(C(=O)Nc3sc4c(c3C(N)=O)CC(C)(C)NC4(C)C)cc2)CC1	i	i	i	i
C=C(NC(=O)C(=C)NC(=O)c1csc(C2=NC3c4csc(n4)C4NC(=O)c5csc(n5)C(C(C)(O)C(C)O)NC(=O)C5CSC(=N5)/C(=C/C)NC(=O)C(C(C)O)NC(=O)c5csc(n5)C3(CC2)NC(=O)C(C)NC(=O)C(=C)NC(=O)C(C)NC(=O)C(C(C)CC)NC2C=Cc3c(C(C)O)cc(nc3C2O)C(=O)OC4C)n1)C(N)=O (stereo unspecified)	i	nt	nt	nt
CCOC(=O)c1ccc(NC(=O)COc2cccc3c(=O)n(C)ccc23)cc1	i	68.7	i	i
CCOc1ccc(CC(=O)NCCc2csc(-c3ccc(C)cc3)n2)cc1	i	i	i	i
O=C(NCCN1CCCCC1)c1ccc(Cn2c(SCc3ccccc3)nc3cccnc32)cc1	i	i	16µM	13µM
SMILES	FH mod	DRV1 agonist	p53null 32C tox	p53null 39C tox
CC1(CO)CC2C(O)C3=C(CC(C)(O)C2C1)C(=O)OC3 (stereo unspecified)	i	nt	nt	nt
CO[C@@]1(NC(=O)C(C(=O)O)c2ccc(O)cc2)C(=O)N2C(C(=O)O)=C(CSc3nnnn3C)CO[C@@H]21 (stereo partly specified)	i	63	nt	nt
Cc1ccc(Sc2c(C)nn(C(=O)c3ccc(Br)cc3)c2C)cc1	i	i	i	i
COc1ccc(C)cc1Nc1nc(N)c2cc(OC)c(OC)cc2n1	?	i	?	10µM
COc1ccc2nc(-c3cccc(N)c3)[nH]c2c1	nt	nt	10µM	8.91µM
NC(=S)c1ccc[n+]([C@@H]2O[C@@H](COP(=O)([O-])OP(=O)(O)OC[C@H]3O[C@@H](n4cnc5c(N)ncnc54)[C@H](OP(=O)(O)O)C3O)C(O)C2O)c1 (stereo partly specified)	i	nt	nt	nt
Cc1ccc(NC(=O)Nc2nnc(Sc3ncnc4cc(OCCCN5CCOCC5)ccc34)s2)cc1	i	nt	nt	nt
Cc1ccc(NC(=O)N2CCC(c3ccccc3)C2)cc1C (stereo unspecified)	i	i	?	?
C=CCc1ccc(O[C@@H]2O[C@H](CO)[C@@H](O)[C@H](O)[C@H]2O)c(OC)c1	i	nt	nt	nt
Cc1cc(NS(=O)(=O)c2ccc(NC(=O)COc3cc(C)c(Br)cc3C(C)C)cc2)no1	i	107	i	i
CN(C)C(CCOc1cccc2ccccc12)c1ccccc1 (stereo unspecified)	i	nt	nt	nt
CCN1CCN(C(=O)N[C@H](C(=O)N[C@@H]2C(=O)N3C(C(=O)O)=C(CSc4nnnn4C)CS[C@@H]23)c2ccc(O)cc2)C(=O)C1=O	i[13.5 µM]	nt	nt	nt
Cc1ccc(C2CC(=O)Nc3cc4c(cc32)OCCO4)cc1 (stereo unspecified)	i	62	i	i
CCc1ccc(CNCc2c(C(=O)O)n(Cc3cccc(F)c3)c3cc(OC)ccc23)cc1	i	109	i	?
COc1ccc2c(CNCCc3ccc(SC)cc3)c(C(=O)O)n(Cc3ccc(F)cc3)c2c1	?	115	i	?
CCN(CC)CCCNC(=O)CSc1c2c(nc3cc(Cl)ccc13)CCCC2	i	i	i	12.6µM
COC(=O)C1=CO[C@@H](O[C@@H]2O[C@H](CO)[C@@H](O)[C@H](O)[C@H]2O)[C@H]2[C@@H]1C=C[C@@]21C=C([C@H](C)O)C(=O)O1	i	nt	nt	nt
CSc1cccc(N2C(=O)N(Cc3ccc([N+](=O)[O-])cc3)c3ccccc3S2(=O)=O)c1	i	i	i	i
Cc1cc(C2CCCCC2)n(O)c(=O)c1	i	77	nt	nt
O=C(CC(c1cccs1)N1Cc2ccccc2C1=O)Nc1cccc(F)c1 (stereo unspecified)	i	61	i	i
CC1=CC(=O)CC(C)(C)C1CCC(C)O[C@@H]1O[C@H](CO[C@@H]2OC[C@@H](O)[C@H](O)[C@H]2O)[C@@H](O)[C@H](O)[C@H]1O (stereo partly specified)	i	nt	nt	nt
CNc1nc(C)nc(N[C@H]2CCC[C@@H](C(=O)NCc3ccc(C#N)cc3C(F)(F)F)C2)n1	i	nt	nt	nt
CCC(=O)N1CCc2cc(S(=O)(=O)CCC(=O)N3CCN(c4cccc(C)c4)C(C)C3)ccc21 (stereo unspecified)	i	66	i	i
COc1ccc(-c2noc(N3CCN(c4ccc(C)cc4)C(C)C3)n2)cc1OC (stereo unspecified)	i	60.8	i	i
COC1=CC(=O)O/C1=C(/OC)[C@@H]1O[C@H]1c1ccccc1	i	nt	nt	nt
